Measurements reported in PubChem BioAssay (EPA / NIEHS).
Calls of active or inactive are those of the source. The calls were made as follows: active = hit-call score of the fitted dose curve at least 0.9, where 1 is the maximum; inactive = score below 0.9.

Experiments:
[1] = ATG_ISRE_CIS: Attagene CIS-FACTORIAL HepG2 Assay for human Interferon Regulatory Factor 1 (IRF1) binding to an Interferon-Stimulated Response Element (ISRE) (AID 2282948); settings: HepG2 ISRE cis-reporter (Attagene), mRNA transcription readout; actives raise or lower the signal
Procedure, shortened: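 Endogenous transcription factor activity read as reporter transcript abundance via RT-PCR and capillary electrophoresis. HepG2 cells transiently transfected, 24 h chemical exposure. Gain or loss fitted against DMSO baseline.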

[2] = ATG_M_32_CIS: Attagene CIS-FACTORIAL HepG2 Assay for M32 Transcription Factor (Internal Marker) (AID 2282949); settings: HepG2 Attagene cis-factorial M32 reporter, mRNA; actives raise or lower the signal;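 also: background control marker of the multiplexed CIS panel rather than a real target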
Procedure, shortened: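 Using DMSO as baseline, bidirectional curve fits were applied to reporter mRNA signals. These came from transiently transfected HepG2 cells exposed for 24 h, with RNA analysed by RT-PCR, FAM primer extension, HpaI digestion and CE.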

[3] = ATG_M_06_CIS: Attagene CIS-FACTORIAL HepG2 Assay for M06 Transcription Factor (Internal Marker) (AID 2282950); settings: HepG2 Attagene CIS-FACTORIAL M06 internal marker reporter; actives raise or lower the signal
Procedure, shortened: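 Steps: transfect HepG2 with multiplexed cis-element reporter constructs; dose chemical 24 h; extract RNA with DNase treatment; reverse-transcribe, PCR-amplify, 6-FAM label, HpaI digest; separate fragments by capillary electrophoresis. Activity fitted both directions versus DMSO.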

[4] = target: Hypoxia-inducible factor 1-alpha (Homo sapiens) (UniProt Q16665); assay: ATG_HIF1a_CIS: Attagene CIS-FACTORIAL HepG2 Assay for human Hypoxia Inducible Factor 1 (HIF1A) (AID 2282951); settings: HepG2 Attagene cis-factorial HIF1a reporter transcription; actives raise or lower the signal
Procedure, shortened: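 HepG2 cells transiently transfected with multiple cis-regulated reporter transcription units measure endogenous transcription factor activity. After 24 h exposure, reporter mRNA is quantified by RT-PCR with 6-FAM labelling, HpaI digestion and capillary electrophoresis. Bidirectional fitting against DMSO.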

[5] = target: Hepatocyte nuclear factor 6 (Homo sapiens) (UniProt Q9UBC0); assay: ATG_HNF6_CIS: Attagene CIS-FACTORIAL HepG2 Assay for human Hepatocyte Nuclear Factor 6 (HNF6) (AID 2282952); settings: HepG2 Attagene cis-factorial HNF6 reporter transcription; actives raise or lower the signal
Procedure, shortened: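 Twenty-four-hour chemical treatment of reporter-transfected HepG2 cells precedes RNA isolation, DNase-treated reverse transcription and PCR of reporter sequences. Labelled fragments are sized by capillary electrophoresis and fitted bidirectionally versus DMSO.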

[6] = target: Heat shock factor protein 1 (Homo sapiens) (UniProt Q00613); assay: ATG_HSE_CIS: Attagene CIS-FACTORIAL HepG2 Assay for human Heat Shock Transcription Factor 1 (HSE) (AID 2282953); settings: HepG2 HSE cis-reporter, Attagene RNA transcription; actives raise or lower the signal
Procedure, shortened: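 Cells were transfected with cis-element-driven reporter constructs, dosed for 24 h, then total RNA was reverse-transcribed and reporter cDNA amplified, FAM-labelled and digested with HpaI. Fragments were resolved by capillary electrophoresis; gain or loss was fitted against DMSO.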

[7] = ATG_MRE_CIS: Attagene CIS-FACTORIAL HepG2 Assay for human Metal Responsive Element (MRE) (AID 2282954); settings: HepG2 MRE cis-reporter transcription, Attagene multiplex; actives raise or lower the signal
Procedure, shortened: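 Multiplexed cis-reporter assay in human HepG2 liver cells, 24 h incubation with test chemical. Reporter transcripts measured by RT-PCR and capillary electrophoresis; values from bidirectional curve fitting versus DMSO.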

[8] = ATG_PBREM_CIS: Attagene CIS-FACTORIAL HepG2 Assay for human Phenobarbital-responsive Enhancer Module (PBREM) (AID 2282955); settings: HepG2 PBREM cis-reporter, Attagene multiplexed transcription; actives raise or lower the signal
Procedure, shortened: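 HepG2 cells transiently transfected with multiple cis-regulated reporter units measure endogenous transcription factor activity; 24 h compound exposure. Reporter mRNA quantified by RT-PCR, fluorescent labelling, HpaI digestion and capillary electrophoresis; bidirectional fit versus DMSO.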

[9] = target: Paired box protein Pax-6 (Homo sapiens) (UniProt P26367); assay: ATG_Pax6_CIS: Attagene CIS-FACTORIAL HepG2 Assay for human Paired Box 6 (PAX6) (AID 2282956); settings: HepG2 CIS-FACTORIAL PAX6 reporter transcription, RNA readout; actives raise or lower the signal
Procedure, shortened: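 Read-out is reporter transcript level, measured by RT-PCR with fluorescent primer extension and capillary electrophoresis after 24 h dosing of transfected HepG2 cells. Activity in either direction fitted relative to DMSO control.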

[10] = ATG_PXRE_CIS: Attagene CIS-FACTORIAL HepG2 Assay for human Pregnane X Receptor Element (PXRE) (AID 2282957); settings: HepG2 Attagene CIS-FACTORIAL PXRE reporter, mRNA; actives raise or lower the signal
Procedure, shortened: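 Bidirectional activity, baselined to DMSO, derived from reporter mRNA fluorescence (RT-PCR plus capillary electrophoresis) in HepG2 cells bearing cis-promoter reporter units, 24 h exposure.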

[11] = ATG_PPRE_CIS: Attagene CIS-FACTORIAL HepG2 Assay for human Peroxisome Proliferator-activated Response Element (PPRE) (AID 2282958); settings: HepG2 PPRE cis-element reporter, Attagene transcription factor profiling; actives raise or lower the signal
Procedure, shortened: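 HepG2 cells are transiently transfected with multiplexed cis-promoter reporter units to report endogenous PPAR activity. After 24 h dosing, reporter mRNA is read by RT-PCR and capillary electrophoresis. Fitting is bidirectional against DMSO.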

[12] = ATG_RORE_CIS: Attagene CIS-FACTORIAL HepG2 Assay for human RAR-related Orphan Receptor Element (RORE) (AID 2282959); settings: HepG2 Attagene cis-factorial RORE reporter, mRNA; actives raise or lower the signal
Procedure, shortened: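 HepG2 cells carrying transiently transfected cis-regulated reporter units; RORE-driven reporter mRNA quantified 24 h post-dosing by RT-PCR, 6-FAM primer extension, HpaI digestion and capillary electrophoresis. Bidirectional fit versus DMSO.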

[13] = ATG_Sox_CIS: Attagene CIS-FACTORIAL HepG2 Assay for human SRY-box transcription factor (SOX) (AID 2282960); settings: HepG2 Attagene cis-factorial SOX reporter, mRNA; actives raise or lower the signal
Procedure, shortened: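 HepG2 cells transiently transfected with multiple cis-regulated reporter units, then dosed for 24 h. Reporter mRNA quantified by RT-PCR, fluorescent labelling, HpaI digestion and capillary electrophoresis; bidirectional fit versus DMSO.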

[14] = target: Transcription factor Sp1 (Homo sapiens) (UniProt P08047); assay: ATG_Sp1_CIS: Attagene CIS-FACTORIAL HepG2 Assay for human Specificity Protein 1 (Sp1) (AID 2282961); settings: HepG2 Sp1 cis-reporter transcription, actives raise or lower the signal
Procedure, shortened: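 HepG2 cells transiently transfected with multiplexed cis-regulated reporter constructs, chemical exposure 24 h. Reporter mRNA quantified by RT-PCR with capillary electrophoresis; bidirectional fit relative to DMSO.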

[15] = ATG_SREBP_CIS: Attagene CIS-FACTORIAL HepG2 Assay for human Sterol Regulatory Element Binding (SREBP) (AID 2282962); settings: HepG2 Attagene cis-factorial SREBP reporter, mRNA; actives raise or lower the signal
Procedure, shortened: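 Endogenous SREBP activity read as cis-element-driven reporter transcript in transiently transfected HepG2, 24 h post-dosing; quantified via RT-PCR plus capillary electrophoresis of fluorescent fragments. Gain or loss of signal fitted relative to DMSO baseline.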

[16] = target: Signal transducer and activator of transcription 3 (Homo sapiens) (UniProt P40763); assay: ATG_STAT3_CIS: Attagene CIS-FACTORIAL HepG2 Assay for human Signal Transducer and Activator of Transcription 3 (STAT3) (AID 2282963); settings: HepG2, Attagene cis-factorial STAT3 reporter transcription; actives raise or lower the signal
Procedure, shortened: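 Cis-factorial format: endogenous transcription factors in HepG2 drive transfected reporter units. After 24 h treatment, reporter RNA was reverse-transcribed, amplified, FAM-labelled and HpaI-digested before CE analysis; activity scored in both directions against DMSO.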

[17] = ATG_TA_CIS: Attagene CIS-FACTORIAL HepG2 Assay for human TA Basal Promoter (AID 2282964); settings: HepG2 Attagene CIS-factorial TA basal promoter reporter; actives raise or lower the signal
Procedure, shortened: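 Steps: transfect HepG2 with MRTUs; dose 24 h; isolate RNA, DNase-treat, reverse-transcribe; PCR and FAM-label reporter cDNA; digest with HpaI 2h at 37 C; run capillary electrophoresis. Activity fitted both directions against DMSO.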

[18] = ATG_TCF_b_cat_CIS: Attagene CIS-FACTORIAL HepG2 Assay for human T-Cell-Factor with beta-catenin (TCF/b-cat) (AID 2282965); settings: HepG2 TCF/beta-catenin cis-reporter transcription, actives raise or lower the signal
Procedure, shortened: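 Measured: reporter mRNA in HepG2 transiently transfected with cis-promoter reporter units, 24 h after chemical addition. Fitting was bidirectional, DMSO as negative control.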

[19] = ATG_TAL_CIS: Attagene CIS-FACTORIAL HepG2 Assay for human TAL Basal Promoter (AID 2282966); settings: HepG2 Attagene cis-factorial TAL promoter reporter; actives raise or lower the signal;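 also: background control endpoint measuring basal TAL promoter reporter mRNA not a specific factor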
Procedure, shortened: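 Human hepatoma HepG2 cells, transfected with promoter-regulated reporter units, were treated 24 h. Reporter transcript levels, measured through RT-PCR and capillary electrophoresis, were fitted for gain or loss relative to DMSO.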

[20] = ATG_GRE_CIS: Attagene CIS-FACTORIAL HepG2 Assay for human Glucocorticoid Response Elements (GRE) (AID 2282947); settings: HepG2 GRE cis-reporter, Attagene multiplex mRNA; actives raise or lower the signal
Procedure, shortened: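 Multiplexed cis-reporter mRNA induction, HepG2, 24 h post-dose. RT-PCR, FAM-labelled, HpaI-digested amplicons by CE. Bidirectional fit vs DMSO.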

Measured: AC50

Signal transducer and activator of transcription 3 (Homo sapiens), sequence (P40763 whole entry, looked up): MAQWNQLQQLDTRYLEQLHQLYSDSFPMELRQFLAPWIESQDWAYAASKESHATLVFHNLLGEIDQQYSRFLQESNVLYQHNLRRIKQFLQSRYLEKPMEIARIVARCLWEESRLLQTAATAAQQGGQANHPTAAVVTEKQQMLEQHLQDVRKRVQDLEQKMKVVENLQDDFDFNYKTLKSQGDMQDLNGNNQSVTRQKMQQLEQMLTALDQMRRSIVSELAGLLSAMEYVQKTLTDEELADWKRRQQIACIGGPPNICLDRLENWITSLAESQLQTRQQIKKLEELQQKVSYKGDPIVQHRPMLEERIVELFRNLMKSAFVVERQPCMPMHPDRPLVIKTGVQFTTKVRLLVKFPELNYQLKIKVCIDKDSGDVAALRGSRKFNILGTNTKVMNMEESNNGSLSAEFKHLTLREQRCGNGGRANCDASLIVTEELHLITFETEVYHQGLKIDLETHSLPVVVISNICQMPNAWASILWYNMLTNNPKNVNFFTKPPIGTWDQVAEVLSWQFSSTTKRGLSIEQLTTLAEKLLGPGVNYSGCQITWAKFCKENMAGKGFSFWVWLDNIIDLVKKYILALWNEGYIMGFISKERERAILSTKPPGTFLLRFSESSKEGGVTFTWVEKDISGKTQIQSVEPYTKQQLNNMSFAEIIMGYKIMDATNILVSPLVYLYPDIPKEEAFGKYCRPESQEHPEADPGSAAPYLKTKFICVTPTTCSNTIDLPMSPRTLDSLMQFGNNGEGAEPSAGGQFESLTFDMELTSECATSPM
Paired box protein Pax-6 (Homo sapiens), sequence (P26367 whole entry, looked up): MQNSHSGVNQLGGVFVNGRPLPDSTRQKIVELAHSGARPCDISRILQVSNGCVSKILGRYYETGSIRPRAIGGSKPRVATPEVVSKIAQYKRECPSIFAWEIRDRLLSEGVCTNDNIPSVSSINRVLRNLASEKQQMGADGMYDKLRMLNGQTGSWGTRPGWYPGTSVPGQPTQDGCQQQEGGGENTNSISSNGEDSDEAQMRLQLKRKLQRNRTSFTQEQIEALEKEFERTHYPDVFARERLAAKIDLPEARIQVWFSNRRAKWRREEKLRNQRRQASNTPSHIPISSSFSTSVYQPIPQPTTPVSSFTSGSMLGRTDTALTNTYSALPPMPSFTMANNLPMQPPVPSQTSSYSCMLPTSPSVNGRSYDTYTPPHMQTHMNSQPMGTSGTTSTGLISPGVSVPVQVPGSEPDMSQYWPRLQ
Hepatocyte nuclear factor 6 (Homo sapiens), sequence (Q9UBC0 whole entry, looked up, the tested form may be a part): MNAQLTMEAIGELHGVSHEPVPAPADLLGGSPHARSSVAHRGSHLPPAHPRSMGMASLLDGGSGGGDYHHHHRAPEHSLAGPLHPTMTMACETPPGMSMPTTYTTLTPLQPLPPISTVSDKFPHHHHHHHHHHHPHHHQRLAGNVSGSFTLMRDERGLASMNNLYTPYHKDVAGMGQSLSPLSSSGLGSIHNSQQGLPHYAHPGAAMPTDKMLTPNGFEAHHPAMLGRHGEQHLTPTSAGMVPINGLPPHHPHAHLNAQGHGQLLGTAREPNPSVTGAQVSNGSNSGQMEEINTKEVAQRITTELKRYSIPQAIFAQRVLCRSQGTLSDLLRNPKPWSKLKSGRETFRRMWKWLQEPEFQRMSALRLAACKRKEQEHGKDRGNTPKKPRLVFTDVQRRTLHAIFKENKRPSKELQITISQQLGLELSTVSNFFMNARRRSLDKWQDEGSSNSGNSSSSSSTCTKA
Hypoxia-inducible factor 1-alpha (Homo sapiens), sequence (Q16665 whole entry, looked up): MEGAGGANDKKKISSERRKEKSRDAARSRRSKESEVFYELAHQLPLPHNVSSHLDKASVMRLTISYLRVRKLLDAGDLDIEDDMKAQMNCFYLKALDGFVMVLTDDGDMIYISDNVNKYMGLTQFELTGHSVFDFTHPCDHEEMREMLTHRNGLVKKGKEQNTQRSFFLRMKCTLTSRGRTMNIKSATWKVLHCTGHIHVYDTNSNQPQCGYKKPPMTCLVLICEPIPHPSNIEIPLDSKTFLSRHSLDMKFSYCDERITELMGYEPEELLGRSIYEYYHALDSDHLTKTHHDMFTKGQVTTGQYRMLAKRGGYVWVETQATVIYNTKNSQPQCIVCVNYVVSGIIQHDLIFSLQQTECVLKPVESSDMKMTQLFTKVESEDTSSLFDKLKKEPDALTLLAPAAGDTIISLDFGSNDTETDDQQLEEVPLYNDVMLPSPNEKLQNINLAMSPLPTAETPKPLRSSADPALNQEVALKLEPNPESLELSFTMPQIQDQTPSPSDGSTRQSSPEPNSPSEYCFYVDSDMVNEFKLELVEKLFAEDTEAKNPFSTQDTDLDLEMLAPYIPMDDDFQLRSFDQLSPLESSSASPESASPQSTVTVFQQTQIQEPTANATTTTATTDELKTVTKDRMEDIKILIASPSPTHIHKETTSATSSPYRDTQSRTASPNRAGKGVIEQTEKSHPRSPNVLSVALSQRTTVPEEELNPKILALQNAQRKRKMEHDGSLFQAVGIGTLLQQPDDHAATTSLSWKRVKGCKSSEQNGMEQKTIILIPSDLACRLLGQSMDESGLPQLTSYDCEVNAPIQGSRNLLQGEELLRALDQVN
Transcription factor Sp1 (Homo sapiens), sequence (P08047 whole entry, looked up): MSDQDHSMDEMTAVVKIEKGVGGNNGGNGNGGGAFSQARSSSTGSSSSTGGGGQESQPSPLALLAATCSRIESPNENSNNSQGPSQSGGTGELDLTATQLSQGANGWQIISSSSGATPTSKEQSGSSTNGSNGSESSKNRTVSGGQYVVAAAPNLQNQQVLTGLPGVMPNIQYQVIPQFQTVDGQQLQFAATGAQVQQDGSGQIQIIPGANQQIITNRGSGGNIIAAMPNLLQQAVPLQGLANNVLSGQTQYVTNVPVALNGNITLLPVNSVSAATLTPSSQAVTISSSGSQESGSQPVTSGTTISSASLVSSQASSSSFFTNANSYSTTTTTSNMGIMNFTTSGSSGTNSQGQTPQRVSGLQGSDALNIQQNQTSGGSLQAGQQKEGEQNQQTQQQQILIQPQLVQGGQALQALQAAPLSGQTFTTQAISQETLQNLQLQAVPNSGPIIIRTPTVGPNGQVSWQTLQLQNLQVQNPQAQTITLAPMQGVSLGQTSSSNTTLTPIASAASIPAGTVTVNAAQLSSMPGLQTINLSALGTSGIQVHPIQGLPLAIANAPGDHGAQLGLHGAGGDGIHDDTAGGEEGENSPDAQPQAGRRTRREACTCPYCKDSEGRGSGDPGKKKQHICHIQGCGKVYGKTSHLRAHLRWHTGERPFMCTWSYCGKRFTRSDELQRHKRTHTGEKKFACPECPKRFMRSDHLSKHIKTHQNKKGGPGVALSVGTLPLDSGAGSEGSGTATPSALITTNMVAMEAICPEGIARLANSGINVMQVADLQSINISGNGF
Heat shock factor protein 1 (Homo sapiens), sequence (Q00613 whole entry, looked up, the tested form may be a part): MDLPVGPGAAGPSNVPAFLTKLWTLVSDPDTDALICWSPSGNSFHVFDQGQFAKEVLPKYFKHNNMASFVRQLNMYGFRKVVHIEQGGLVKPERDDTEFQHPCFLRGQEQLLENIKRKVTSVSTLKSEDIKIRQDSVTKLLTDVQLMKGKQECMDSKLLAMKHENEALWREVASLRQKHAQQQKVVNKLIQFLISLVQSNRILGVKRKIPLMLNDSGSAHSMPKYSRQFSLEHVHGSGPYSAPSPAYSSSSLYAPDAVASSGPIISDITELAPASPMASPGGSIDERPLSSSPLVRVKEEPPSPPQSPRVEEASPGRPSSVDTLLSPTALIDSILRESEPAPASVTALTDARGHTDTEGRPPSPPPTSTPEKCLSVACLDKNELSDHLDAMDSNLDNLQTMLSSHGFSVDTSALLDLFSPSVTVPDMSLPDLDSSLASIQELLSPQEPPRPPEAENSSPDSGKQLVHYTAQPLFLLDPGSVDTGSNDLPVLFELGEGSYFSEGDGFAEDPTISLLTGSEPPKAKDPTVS

CN(C)C(=O)Nc1cccc(C(F)(F)F)c1
not listed: [20]
inactive: all other assays above

Cc1ccn2nc(S(=O)(=O)Nc3c(F)cccc3F)nc2n1
active: [10] 9.86 µM
not listed: [5] | [20]
inactive: all other assays above

CCCSP(=O)(OCC)Oc1ccc(Br)cc1Cl (centres undefined)
active: [10] 3.04 µM | [15] 1.31 µM
not listed: [5] | [20]
inactive: all other assays above

O=c1ccc(=O)[nH][nH]1
active: [10] 26.7 µM
not listed: [5] | [8] | [11] | [20]
inactive: all other assays above

Cc1cc(C2CC2)nc(Nc2ccccc2)n1
inactive: [2] | [3] | [5] | [6] | [12] | [16] | [17] | [18] | [19]
active: [1] 81 µM | [4] 50 µM | [7] 74.7 µM | [8] 50 µM | [9] 50 µM | [10] 13.4 µM | [11] 22 µM | [13] 90 µM | [14] 84.7 µM | [15] 12.6 µM

COP(=O)(OC)C(O)C(Cl)(Cl)Cl (centres undefined)
active: [7] 31.5 µM | [10] 16.1 µM | [11] 41.5 µM
not listed: [4] | [5]
inactive: all other assays above

CSc1nc(NC(C)C)nc(NC(C)C)n1
active: [10] 4.94 µM
not listed: [11] | [20]
inactive: all other assays above

CCCCOC(=O)c1ccccc1C(=O)O
not listed: [5] | [20]
inactive: all other assays above

Cc1nn(-c2cc(NS(C)(=O)=O)c(Cl)cc2Cl)c(=O)n1C(F)F
active: [10] 5.33 µM
not listed: [5] | [8] | [20]
inactive: all other assays above

CN1COCN(Cc2cnc(Cl)s2)C1=N[N+](=O)[O-]
active: [10] 50 µM
not listed: [5] | [8]
inactive: all other assays above

CC(=NC#N)N(C)Cc1ccc(Cl)nc1
active: [10] 64.9 µM
not listed: [5] | [8] | [20]
inactive: all other assays above

CNC(=O)Oc1cccc2c1OC(C)(C)O2
active: [7] 67.7 µM | [10] 40.2 µM | [11] 50 µM | [14] 50 µM
not listed: [5] | [12]
inactive: all other assays above

CC[C@H](C)[C@H]1O[C@]2(C=C[C@@H]1C)C[C@@H]1C[C@@H](C/C=C(\C)[C@@H](O[C@H]3C[C@H](OC)[C@@H](O[C@H]4C[C@H](OC)[C@@H](NC)[C@H](C)O4)[C@H](C)O3)[C@@H](C)/C=C/C=C3\CO[C@@H]4[C@H](O)C(C)=C[C@@H](C(=O)O1)[C@]34O)O2
not listed: [6] | [11] | [20]
inactive: all other assays above

C#CCC1=C(C)C(OC(=O)C2C(C=C(C)C)C2(C)C)CC1=O (centres undefined)
active: [1] 71.2 µM | [2] 90.5 µM | [4] 50 µM | [6] 74.8 µM | [7] 72.2 µM | [8] 4.27 µM | [9] 72.1 µM | [10] 1.15 µM | [11] 13.2 µM | [13] 82 µM | [14] 50 µM | [15] 31 µM | [18] 38.7 µM | [19] 88.4 µM
inactive: [3] | [12] | [16] | [17]
